Measured values as given in PubChem BioAssay AID1159580 (chemical genetic matrix, 2015).
The whole screen tested about 5,500 compounds, of which about 2,000 (36%) were called active. Inconclusive results (about 18%) are left out. Rule as the data show it: active = normalized growth mostly below about 0.91 (no sharp cut-off); inconclusive = no clear call, values can overlap the other calls; inactive = mostly above about 0.92. The list shows a part of the results.

Assay: chemical genetic growth profiling, strain panel (AID 1159580);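 also: tested at 20 µM; growth read once vehicle control cultures reached saturation at 30 °C; 1 = growth at the plate median or of vehicle wells; lower values mean less growth of the strain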
Settings: growth OD

Measured: normalized growth

O=C1C=CC2=C3c4cc(O)c(O)cc4C[C@@]3(O)COC2=C1
inactive: S. cerevisiae deletion strains, locus YJR066W, strain TOR1, hits give low values 0.935 | S. cerevisiae deletion strains, locus YKL009W, strain mrt4, hits give low values 1.01 | S. cerevisiae deletion strains, locus YKL068W, hits give low values 1.01 | S. cerevisiae deletion strains, locus YKL085W, strain MDH1 (second series), hits give low values 1.01 | S. cerevisiae deletion strains, locus YKL085W, strain MDH1, hits give low values 1.01 | S. cerevisiae deletion strains, locus YKL160W, strain elf1, hits give low values 0.953 | S. cerevisiae deletion strains, locus YKR001C, strain vps1, hits give low values 1.02 | S. cerevisiae deletion strains, locus YKR026C, strain gcn3, hits give low values 0.983 | S. cerevisiae deletion strains, locus YKR091W, strain srl3, hits give low values 0.97 | S. cerevisiae deletion strains, locus YLL001W, strain dnm1, hits give low values 0.976 | S. cerevisiae deletion strains, locus YLL026W, hits give low values 0.986 | S. cerevisiae deletion strains, locus YLL041C, strain sdh2, hits give low values 0.976 | S. cerevisiae deletion strains, locus YLR027C, strain aat2, hits give low values 0.979 | S. cerevisiae deletion strains, locus YLR039C, strain RIC1, hits give low values 1.07 | S. cerevisiae deletion strains, locus YLR058C, strain SHM2, hits give low values 0.997 | S. cerevisiae deletion strains, locus YLR102C, strain apc9, hits give low values 0.992 | S. cerevisiae deletion strains, locus YLR113W, strain HOG1, hits give low values 1.08 | S. cerevisiae deletion strains, locus YLR221C, strain rsa3, hits give low values 0.991 | S. cerevisiae deletion strains, locus YLR258W, strain gsy2, hits give low values 0.971 | S. cerevisiae deletion strains, locus YLR262C, strain YPT6 (second series), hits give low values 0.976 | S. cerevisiae deletion strains, locus YLR262C, strain YPT6, hits give low values 1.08 | S. cerevisiae deletion strains, locus YLR268W, strain sec22, hits give low values 1.03 | S. cerevisiae deletion strains, locus YLR320W, strain mms22, hits give low values 0.995 | S. cerevisiae deletion strains, locus YLR342W, strain FKS1, hits give low values 0.985 | S. cerevisiae deletion strains, locus YLR357W, strain rsc2, hits give low values 0.912 | S. cerevisiae deletion strains, locus YLR370C, strain arc18, hits give low values 0.987 | S. cerevisiae deletion strains, locus YLR371W, strain rom2, hits give low values 0.989 | S. cerevisiae deletion strains, locus YLR384C, strain iki3, hits give low values 0.971 | S. cerevisiae deletion strains, locus YLR418C, strain cdc73, hits give low values 0.991 | S. cerevisiae deletion strains, locus YML016C, strain PPZ1, hits give low values 0.996 | S. cerevisiae deletion strains, locus YML032C, strain rad52, hits give low values 1.02 | S. cerevisiae deletion strains, locus YML120C, strain ndi1, hits give low values 0.983 | S. cerevisiae deletion strains, locus YML124C, strain tub3, hits give low values 1 | S. cerevisiae deletion strains, locus YMR058W, strain fet3, hits give low values 0.941 | S. cerevisiae deletion strains, locus YMR078C, strain ctf18, hits give low values 0.996 | S. cerevisiae deletion strains, locus YMR125W, strain sto1, hits give low values 0.954 | S. cerevisiae deletion strains, locus YMR129W, hits give low values 1 | S. cerevisiae deletion strains, locus YMR205C, strain PFK2, hits give low values 0.98 | S. cerevisiae deletion strains, locus YMR223W, strain ubp8, hits give low values 0.975 | S. cerevisiae deletion strains, locus YMR231W, strain pep5, hits give low values 0.957 | S. cerevisiae deletion strains, locus YMR307W, strain GAS1, hits give low values 0.991 | S. cerevisiae deletion strains, locus YNL067W, strain RPL9B, hits give low values 0.994 | S. cerevisiae deletion strains, locus YNL071W, strain lat1, hits give low values 0.982 | S. cerevisiae deletion strains, locus YNL128W, strain TEP1, hits give low values 0.998 | S. cerevisiae deletion strains, locus YNL153C, strain GIM3, hits give low values 0.963 | S. cerevisiae deletion strains, locus YNL183C, strain NPR1, hits give low values 0.971 | S. cerevisiae deletion strains, locus YNL209W, strain ssb2, hits give low values 0.987 | S. cerevisiae deletion strains, locus YNL233W, strain BNI4, hits give low values 0.992 | S. cerevisiae deletion strains, locus YNL248C, strain rpa49, hits give low values 0.969 | S. cerevisiae deletion strains, locus YNL250W, strain rad50, hits give low values 0.954 | S. cerevisiae deletion strains, locus YNL271C, strain bni1, hits give low values 0.982 | S. cerevisiae deletion strains, locus YNL298W, strain CLA4, hits give low values 0.996 | S. cerevisiae deletion strains, locus YNL307C, strain MCK1, hits give low values 1 | S. cerevisiae deletion strains, locus YNL322C, strain KRE1 (second series), hits give low values 0.971 | S. cerevisiae deletion strains, locus YNL322C, strain KRE1, hits give low values 1.01 | S. cerevisiae deletion strains, locus YNR049C, strain mso1, hits give low values 0.977 | S. cerevisiae deletion strains, locus YNR052C, strain pop2, hits give low values 0.967 | S. cerevisiae deletion strains, locus YOL012C, strain htz1 0.978 | S. cerevisiae deletion strains, locus YOL147C, strain pex11, hits give low values 0.998 | S. cerevisiae deletion strains, locus YOR001W, strain rrp6, hits give low values 0.968 | S. cerevisiae deletion strains, locus YOR061W, strain CKA2, hits give low values 1.01 | S. cerevisiae deletion strains, locus YOR069W, strain VPS5, hits give low values 0.993 | S. cerevisiae deletion strains, locus YOR070C, strain gyp1, hits give low values 0.967 | S. cerevisiae deletion strains, locus YOR080W, strain dia2, hits give low values 0.979 | S. cerevisiae deletion strains, locus YOR083W, strain WHI5, hits give low values 0.959 | S. cerevisiae deletion strains, locus YOR106W, strain vam3, hits give low values 0.931 | S. cerevisiae deletion strains, locus YOR136W, strain idh2, hits give low values 0.998 | S. cerevisiae deletion strains, locus YOR144C, strain elg1, hits give low values 1.01 | S. cerevisiae deletion strains, locus YOR184W, strain ser1, hits give low values 1.08 | S. cerevisiae deletion strains, locus YOR231W, strain MKK1, hits give low values 1.02 | S. cerevisiae deletion strains, locus YOR265W, strain rbl2, hits give low values 0.986 | S. cerevisiae deletion strains, locus YOR270C, strain vph1, hits give low values 1.01 | S. cerevisiae deletion strains, locus YOR290C, strain snf2, hits give low values 0.946 | S. cerevisiae deletion strains, locus YOR316C, strain cot1, hits give low values 1 | S. cerevisiae deletion strains, locus YPL051W, strain arl3, hits give low values 0.968 | S. cerevisiae deletion strains, locus YPL055C, strain LGE1, hits give low values 1.04 | S. cerevisiae deletion strains, locus YPL078C, strain atp4, hits give low values 0.992 | S. cerevisiae deletion strains, locus YPL106C, strain sse1, hits give low values 0.944 | S. cerevisiae deletion strains, locus YPL240C, strain hsp82, hits give low values 0.99 | S. cerevisiae deletion strains, locus YPL241C, strain CIN2, hits give low values 1.01 | S. cerevisiae deletion strains, locus YPL256C, strain CLN2, hits give low values 1 | S. cerevisiae deletion strains, locus YPR119W, strain clb2, hits give low values 0.996 | S. cerevisiae deletion strains, locus YPR141C, strain kar3, hits give low values 0.993 | S. cerevisiae deletion strains, locus YPR163C, strain tif3, hits give low values 1 | S. cerevisiae deletion strains, locus YPR167C, strain met16, hits give low values 0.978 | S. cerevisiae deletion strains, strain wtn01, hits give low values 1.03 | S. cerevisiae strains, strain wild type, hits give low values 1.03
